# Reference: ChEMBL document CHEMBL3988442, “University of Dundee, Small-Polar-MMV Screening Library” (2021)
# About 13,000 (27%) of roughly 48,000 compounds showed an effect of 50% or more. This is one part of the list.
# Test system: Wolbachia pipientis
# Assay: Anti-Wolbachia Cell-Based Screen
# Assay type: functional
# Design: scale not given: in the data most compounds retested in dose-response had high values
# Details: 5 µM
row,SMILES,Percent Effect [%]
1,Cc1ccc(NC(=O)N2CCCN(C(N)=O)CC2)s1,-6.622
2,CC(C)N(C)Cc1n[nH]c2c1CCN(C(=O)c1ccc[nH]1)C2.O=C(O)C(F)(F)F,99.94
3,Cc1noc(C)c1CNC(=O)N1CCN(CC2CC2)CC1,-3.03
4,Cc1ccc(S(=O)(=O)NC(C)C#N)cc1Br (configuration not stated),-6.675
5,O=C(NC1CCCC1)NC1CCC(C(=O)N2CCSCC2)CC1 (configuration not stated),9.425
6,Cn1cc(C2CCCN2C(=O)c2cnc(C3CC3)s2)cn1 (configuration not stated),90.11
7,Cc1ccc(CN2CCc3nnc(COCCN(C)C)n3CC2)o1.O=C(O)C(F)(F)F.O=C(O)C(F)(F)F,95.05
8,c1csc(-c2noc(CCCN3CCCC3Cn3cccn3)n2)c1 (configuration not stated),-9.384
9,Cc1ccc(CNC(=O)Cn2c(=O)c3cccnc3n2C)cc1F,105.8
10,COCCOc1ccnc(-c2noc([C@@H]3CCCN3CC(C)C)n2)c1,-7.911
11,Cc1ccc(CCC(=O)N2CCCC(n3cncn3)C2)c(C)c1 (configuration not stated),-8.257
12,c1cn(Cc2nnc(C3CCN(C4CCCCC4)CC3)n2C2CC2)cn1,13.15
13,COc1ccc(CC(=O)N(C)C2CCN(C)C2=O)cc1F (configuration not stated),-7.072
14,CC(C)Cc1cc(C(=O)NC(C)(C)CN2CCCCCC2)on1,2.202
15,O=C(NCC1CC1)[C@@H]1CCO[C@@H]2CCN(Cc3ccco3)C[C@H]21.O=C(O)C(F)(F)F,-5.269
16,CC(C)Oc1ccc(CN2CCCC(N3CCCC3)C2)cc1CO (configuration not stated),-11.2
17,CC(NC(=O)c1cccs1)C(=O)NS(=O)(=O)Cc1ccc(C#N)cc1 (configuration not stated),0.007489
18,CCOC(=O)CN1CCC(C(=O)c2cc(F)ccc2F)CC1,-15.3
19,Cc1ccccc1OC1CN(Cc2c(C)nc3ccccn23)C1,-115.8
20,O=C(COCC1CC1)N1CCCC(n2cccn2)C1 (configuration not stated),4.687
21,COc1cccc(N2CCN(C(=O)C(O)c3ccccc3Cl)CC2=O)c1 (configuration not stated),0.2128

row,SMILES,Percent Effect [%]
1,Cn1cc(C2CCCN2C(=O)c2cnc(-c3ncccn3)s2)cn1 (configuration not stated),107.5
2,CN(C)C(=O)COC[C@]12COC[C@H]1CN(Cc1ccccc1)C2.O=C(O)C(F)(F)F,108.4
3,CCc1nccn1CCC(=O)N1CC[C@@H](c2sccc2C)[C@H](O)C1,-1.934
4,CC(O)CN1CCC(CNCc2cccc(Br)c2)CC1 (configuration not stated),7.461
5,CCCn1nccc1NC(=O)c1ccc(Cl)c(N2CCNC2=O)c1,-10.44
6,CNc1nc(C)c(C(=O)NCC(C)(C)N2CCCCC2)s1,51.74
7,Cc1cccc(SC2CCN(Cc3nc(CC4CC4)no3)CC2)c1,-16.83
8,CCN(Cc1ccccn1)Cc1cc(Cl)ccc1OC,-5.315
9,CCCN(CCc1ccccn1)C(=O)CCc1cnn(C)c1,95.46
10,Cn1ccnc1CN1CCCN(C(=O)c2ccc3ccccc3c2)CC1,100.6
11,CN1CCC2(CCC1=O)CCN(C(=O)Cc1ccc(O)c(F)c1)CC2,0.2124
12,Cc1nnn2c1COCC(CNC(=O)c1ccc3[nH]ccc3c1)C2 (configuration not stated),13.15
13,Cn1cc(C(C)(O)CNc2ccc(C(F)(F)F)cn2)cn1 (configuration not stated),-6.245
14,COCc1cc(CN(C)C(=O)CCC(=O)Nc2cc(C)ccc2F)n[nH]1,-13.49
15,CNS(=O)(=O)c1ccccc1N1CCN(C(C)C(=O)OC)CC1 (configuration not stated),-10.15
16,Cc1noc(C)c1CN1CCc2ncnc(-c3ccoc3)c2CC1.O=C(O)C(F)(F)F,108.1
17,O=C(c1ccncc1)N1CCN(c2ccc(F)cc2Cl)CC1,2.697
18,Cc1cc2nc(C(C)C)cc(NCCc3ccncc3)n2n1,142
19,CSc1nc(C2CC2)nc(C)c1C(=O)NCc1ccco1,-1.039
20,Cc1noc(C)c1CN1CC2(CCN(C(=O)c3cc[nH]n3)C2)CC1=O (configuration not stated),-2.196
21,O=S(=O)(CC1CCCN1S(=O)(=O)c1cccnc1)c1ccccc1 (configuration not stated),115.5

row,SMILES,Percent Effect [%]
1,CC(C)(O)CN1CCC(=O)N(Cc2ccco2)Cc2cc(F)ccc21,108.3
2,CCOc1ccc(Cl)cc1C(C(=O)O)N1CCC(CO)CC1 (configuration not stated),-16.74
3,CC(C)c1cc(C(=O)N(c2ccc(F)cn2)C2CCOCC2)on1,-4.853
4,COCCN1CCC2(CCC1=O)CN(c1ccnc(SC)n1)CCN2C (configuration not stated),3.783
5,CC(C)(CO)CCCNC(=O)NC1(c2ccccc2F)CC1,114.3
6,COCCOCC(=O)N1CCC2(CCCN(C3CCOCC3)C2=O)C1 (configuration not stated),121
7,O=C(CC1CCCCC1)N1CCC(O)(C(F)(F)F)C1 (configuration not stated),-0.05196
8,CC1CCc2nc(O)c(C(=O)NCCCN3CCN(C)CC3)cc2C1 (configuration not stated),-5.002
9,CN1CCO[C@@H]2CN(S(=O)(=O)c3ccccc3F)CC[C@@H]2C1.O=C(O)C(F)(F)F,-5.27
10,Cc1nc(COC[C@@]23CCC[C@@H]2CN(CC2CCOCC2)C3)cs1.O=C(O)C(F)(F)F,1.66
11,CC(C)[C@H]1COC(=O)N1Cc1nccn1C1CC1,4.052
12,Cc1ccc(OCC(=O)NS(=O)(=O)Cc2ccccc2)cc1,1.419
13,Cc1nn(C(C)C)c(C)c1NC(=O)c1ccc(F)cc1,-6.824
14,Cc1ccc(CC(=O)N2CCCC(c3n[nH]c4nccnc34)C2)cc1 (configuration not stated),102
15,Cc1cnn(CCNCc2ccccc2C#N)c1,-11.13
16,CCS(=O)(=O)CCNc1nc(C2CCCC2)nc2c1cnn2C,3.087
17,CCCn1cnnc1CNCc1c[nH]nc1-c1ccc(F)cc1,-2.592
18,O=C(C1CCN(c2snc3ccccc23)CC1)N1CCCCCC1,0.1158
19,O=C(c1ccc(C2CCCO2)s1)N1CCCOCC1 (configuration not stated),7.048
20,CCc1nc(N)nc(N2CCCC3(CN(C)C(=O)O3)C2)c1C (configuration not stated),-2.167
